From the supplement of paper PMC10849652
Targets with a hit are over-represented here; the source holds about 8,800 in all. About 0.5% of all pairs of compound and target were hits. Values without a mark were called inactive.

Compound: NCC(=O)Nc1ccc(-n2nc(C(F)(F)F)cc2-c2ccc3c(ccc4ccccc43)c2)cc1
Test: log2 fold change, soluble protein after heating vs DMSO (PISA); higher = thermal stabilisation; K562 lysate, 10 uM; active = over 0.2 and 3.5 SD of the protein, either way, in both replicates (recomputed)
Outline: (§1)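 K562 pellets were dounce-homogenised in PBS pH 7.4 containing 1 mM MgCl2, and the crude extract, at 1 mg/mL protein, was exposed to 10 μM compound for 30 min. Aliquots were heated for 3 min across 48°C-58°C, pooled, brought to 0.5% NP-40 at 4°C and spun at 21,000xg for 90 min, with the supernatant taken as soluble protein. TMTpro 16plex LC-MS/MS with equalised channel sums quantified that protein. Values are log-two fold changes in thermal stability relative to solvent controls, taken from duplicates.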

Chain of UniProt Q96RT1 (Q96RT1 whole entry, looked up): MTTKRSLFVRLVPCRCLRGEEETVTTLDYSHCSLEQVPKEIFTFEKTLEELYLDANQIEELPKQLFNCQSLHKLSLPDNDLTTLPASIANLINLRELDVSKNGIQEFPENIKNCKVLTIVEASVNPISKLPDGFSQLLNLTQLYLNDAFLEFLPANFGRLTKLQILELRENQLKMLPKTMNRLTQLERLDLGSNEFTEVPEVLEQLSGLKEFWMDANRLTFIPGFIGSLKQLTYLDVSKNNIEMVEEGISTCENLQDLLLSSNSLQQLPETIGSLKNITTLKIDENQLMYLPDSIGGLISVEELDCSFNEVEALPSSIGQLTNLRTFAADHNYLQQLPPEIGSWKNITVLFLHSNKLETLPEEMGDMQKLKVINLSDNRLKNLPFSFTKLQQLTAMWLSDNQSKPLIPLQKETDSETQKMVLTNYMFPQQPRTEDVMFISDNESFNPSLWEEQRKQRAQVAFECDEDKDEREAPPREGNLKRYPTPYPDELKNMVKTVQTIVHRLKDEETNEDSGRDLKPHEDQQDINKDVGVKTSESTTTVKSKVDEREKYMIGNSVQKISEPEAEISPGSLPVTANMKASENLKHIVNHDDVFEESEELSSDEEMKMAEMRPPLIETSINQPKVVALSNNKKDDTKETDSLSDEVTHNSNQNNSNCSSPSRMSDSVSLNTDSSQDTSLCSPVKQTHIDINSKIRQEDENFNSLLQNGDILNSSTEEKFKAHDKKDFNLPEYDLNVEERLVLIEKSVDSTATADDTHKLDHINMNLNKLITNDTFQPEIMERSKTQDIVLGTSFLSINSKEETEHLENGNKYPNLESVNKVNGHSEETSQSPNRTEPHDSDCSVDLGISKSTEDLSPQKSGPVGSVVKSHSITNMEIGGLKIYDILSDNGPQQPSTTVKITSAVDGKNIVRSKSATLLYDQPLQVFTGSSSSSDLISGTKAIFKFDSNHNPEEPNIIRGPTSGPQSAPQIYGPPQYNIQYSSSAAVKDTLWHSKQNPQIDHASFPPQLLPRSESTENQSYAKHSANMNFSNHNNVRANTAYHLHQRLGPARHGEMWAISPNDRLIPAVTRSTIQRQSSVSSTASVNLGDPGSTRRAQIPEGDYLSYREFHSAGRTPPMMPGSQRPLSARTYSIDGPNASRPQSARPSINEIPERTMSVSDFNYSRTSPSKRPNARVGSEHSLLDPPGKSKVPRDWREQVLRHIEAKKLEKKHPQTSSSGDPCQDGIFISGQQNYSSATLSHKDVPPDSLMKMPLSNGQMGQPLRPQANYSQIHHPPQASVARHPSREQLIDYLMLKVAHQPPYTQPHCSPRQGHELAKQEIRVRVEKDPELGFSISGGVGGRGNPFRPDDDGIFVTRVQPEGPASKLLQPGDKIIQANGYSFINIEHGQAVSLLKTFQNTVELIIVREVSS
Chain of UniProt Q13347 (Q13347 whole entry, looked up): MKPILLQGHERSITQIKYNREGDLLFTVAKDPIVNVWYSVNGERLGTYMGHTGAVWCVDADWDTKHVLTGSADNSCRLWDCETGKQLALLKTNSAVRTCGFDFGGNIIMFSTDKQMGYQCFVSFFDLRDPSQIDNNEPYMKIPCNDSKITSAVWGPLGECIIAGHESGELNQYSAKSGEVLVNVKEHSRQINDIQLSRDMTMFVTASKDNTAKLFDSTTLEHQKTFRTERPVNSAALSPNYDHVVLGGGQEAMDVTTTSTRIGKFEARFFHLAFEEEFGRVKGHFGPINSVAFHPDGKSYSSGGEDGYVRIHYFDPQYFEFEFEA
Chain of UniProt P51114 (P51114 whole entry, looked up): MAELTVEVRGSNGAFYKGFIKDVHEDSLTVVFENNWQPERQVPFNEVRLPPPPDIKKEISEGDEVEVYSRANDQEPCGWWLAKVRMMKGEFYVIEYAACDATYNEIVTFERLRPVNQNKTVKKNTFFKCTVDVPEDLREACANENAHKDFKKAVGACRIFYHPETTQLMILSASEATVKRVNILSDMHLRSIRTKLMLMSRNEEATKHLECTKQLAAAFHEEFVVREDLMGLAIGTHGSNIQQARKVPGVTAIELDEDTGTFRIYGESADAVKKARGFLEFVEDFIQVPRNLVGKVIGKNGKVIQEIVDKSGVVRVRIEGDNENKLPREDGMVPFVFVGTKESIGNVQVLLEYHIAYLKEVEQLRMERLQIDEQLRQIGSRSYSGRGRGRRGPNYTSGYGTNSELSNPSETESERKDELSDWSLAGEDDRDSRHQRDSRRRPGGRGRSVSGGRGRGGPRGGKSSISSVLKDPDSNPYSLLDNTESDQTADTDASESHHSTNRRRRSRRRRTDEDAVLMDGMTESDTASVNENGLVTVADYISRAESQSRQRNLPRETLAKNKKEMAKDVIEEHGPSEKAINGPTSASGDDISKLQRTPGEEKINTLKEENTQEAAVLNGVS
Chain of UniProt Q9H8W3 (Q9H8W3 whole entry, looked up): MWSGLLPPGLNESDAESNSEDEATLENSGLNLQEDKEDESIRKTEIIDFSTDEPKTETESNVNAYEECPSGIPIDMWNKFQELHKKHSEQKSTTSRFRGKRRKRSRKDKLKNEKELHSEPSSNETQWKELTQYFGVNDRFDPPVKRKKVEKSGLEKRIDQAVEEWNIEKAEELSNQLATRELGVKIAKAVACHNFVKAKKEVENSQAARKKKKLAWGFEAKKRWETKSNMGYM
Chain of UniProt Q13144 (Q13144 whole entry, looked up): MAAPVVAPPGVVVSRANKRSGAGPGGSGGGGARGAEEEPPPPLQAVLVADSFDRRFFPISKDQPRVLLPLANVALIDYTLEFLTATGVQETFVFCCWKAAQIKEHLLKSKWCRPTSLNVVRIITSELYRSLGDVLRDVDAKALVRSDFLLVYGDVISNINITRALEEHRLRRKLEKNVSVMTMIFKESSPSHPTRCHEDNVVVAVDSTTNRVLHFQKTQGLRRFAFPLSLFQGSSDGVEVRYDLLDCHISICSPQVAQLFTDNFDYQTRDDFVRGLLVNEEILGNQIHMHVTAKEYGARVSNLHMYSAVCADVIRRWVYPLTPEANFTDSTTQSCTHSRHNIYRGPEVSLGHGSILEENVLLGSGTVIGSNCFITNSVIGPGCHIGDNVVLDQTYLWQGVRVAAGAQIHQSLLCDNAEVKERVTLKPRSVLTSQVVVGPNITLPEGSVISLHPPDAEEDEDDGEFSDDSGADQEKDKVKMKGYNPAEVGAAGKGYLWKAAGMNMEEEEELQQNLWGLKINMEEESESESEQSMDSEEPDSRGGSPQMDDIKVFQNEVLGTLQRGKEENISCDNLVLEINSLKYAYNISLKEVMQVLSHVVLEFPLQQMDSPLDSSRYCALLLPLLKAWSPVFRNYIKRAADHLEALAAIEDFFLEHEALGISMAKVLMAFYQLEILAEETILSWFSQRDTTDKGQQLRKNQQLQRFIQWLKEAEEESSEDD
Chain of UniProt Q6IPR1 (Q6IPR1 whole entry, looked up): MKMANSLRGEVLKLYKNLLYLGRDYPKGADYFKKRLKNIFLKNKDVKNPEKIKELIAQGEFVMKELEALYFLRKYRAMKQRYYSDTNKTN
Chain of UniProt Q9NVI1 (Q9NVI1 whole entry, looked up): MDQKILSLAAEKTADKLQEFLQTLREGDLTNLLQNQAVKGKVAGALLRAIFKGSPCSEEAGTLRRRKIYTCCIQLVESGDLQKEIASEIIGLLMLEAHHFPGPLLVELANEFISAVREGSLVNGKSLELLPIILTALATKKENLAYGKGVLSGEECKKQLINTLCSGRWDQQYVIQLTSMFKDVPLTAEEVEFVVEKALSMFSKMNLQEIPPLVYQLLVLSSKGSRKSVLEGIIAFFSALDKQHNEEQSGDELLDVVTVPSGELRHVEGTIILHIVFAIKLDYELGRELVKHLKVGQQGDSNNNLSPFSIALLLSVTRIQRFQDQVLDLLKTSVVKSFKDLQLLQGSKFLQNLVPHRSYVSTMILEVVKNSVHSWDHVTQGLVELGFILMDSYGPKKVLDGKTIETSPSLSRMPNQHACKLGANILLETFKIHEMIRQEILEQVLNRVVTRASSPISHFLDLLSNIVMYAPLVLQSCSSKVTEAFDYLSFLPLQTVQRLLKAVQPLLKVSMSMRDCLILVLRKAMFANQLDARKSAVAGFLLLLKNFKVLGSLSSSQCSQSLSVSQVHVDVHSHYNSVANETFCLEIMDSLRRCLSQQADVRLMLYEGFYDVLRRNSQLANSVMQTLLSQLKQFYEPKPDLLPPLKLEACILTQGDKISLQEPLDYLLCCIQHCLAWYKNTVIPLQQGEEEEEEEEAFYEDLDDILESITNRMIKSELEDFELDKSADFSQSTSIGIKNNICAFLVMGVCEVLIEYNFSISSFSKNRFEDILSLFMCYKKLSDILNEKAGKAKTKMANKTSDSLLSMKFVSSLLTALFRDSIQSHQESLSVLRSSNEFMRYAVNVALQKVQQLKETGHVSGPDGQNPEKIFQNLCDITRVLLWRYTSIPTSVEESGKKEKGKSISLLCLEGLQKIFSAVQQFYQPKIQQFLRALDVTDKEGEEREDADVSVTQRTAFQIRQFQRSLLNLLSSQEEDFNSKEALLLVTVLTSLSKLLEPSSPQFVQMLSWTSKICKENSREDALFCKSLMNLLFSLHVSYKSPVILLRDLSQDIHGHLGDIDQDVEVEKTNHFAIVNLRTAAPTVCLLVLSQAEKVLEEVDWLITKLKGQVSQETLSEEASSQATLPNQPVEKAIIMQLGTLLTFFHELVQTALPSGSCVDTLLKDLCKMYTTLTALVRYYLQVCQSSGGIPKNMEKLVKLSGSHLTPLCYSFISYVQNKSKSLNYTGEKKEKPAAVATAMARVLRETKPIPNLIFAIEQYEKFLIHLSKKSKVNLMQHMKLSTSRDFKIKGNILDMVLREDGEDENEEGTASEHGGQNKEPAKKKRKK
Chain of UniProt Q9NRW4 (Q9NRW4 whole entry, looked up): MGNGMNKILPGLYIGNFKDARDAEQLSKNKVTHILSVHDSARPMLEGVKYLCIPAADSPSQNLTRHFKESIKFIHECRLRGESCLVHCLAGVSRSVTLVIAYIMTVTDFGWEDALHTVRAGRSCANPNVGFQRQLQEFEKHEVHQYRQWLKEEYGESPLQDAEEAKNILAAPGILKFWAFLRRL

| Target | log2 fold change |
| --- | --- |
| G6PD isoform 2 (UniProt P11413) | 0.008 |
| GALNT2 (UniProt Q10471) | -0.018 |
| ETFRF1 (UniProt Q6IPR1) | 0.03 |
| ERBIN isoform 8 (UniProt Q96RT1) | -0.016 |
| FAM204A (UniProt Q9H8W3) | -0.057 |
| EIF3I (UniProt Q13347) | 0.022 |
| DUSP22 isoform 2 (UniProt Q9NRW4) | -0.025 |
| DTL (UniProt Q9NZJ0) | -0.011 |
| FXR1 (UniProt P51114) | -0.006 |
| FANCI (UniProt Q9NVI1) | 0.002 |
| EIF2B5 (UniProt Q13144) | 0.013 |

Compound: O=C(CCCCCCC(=O)Nc1ccccc1)NO [vorinostat]
Test: as above
Outline: as §1

| Target | log2 fold change |
| --- | --- |
| FNTB (UniProt P49356) | 0.03 |
| ELF2 (UniProt Q15723) | -0.25 |
| EFCAB14 (UniProt O75071) | 0.327 (active) |
| FDX2 (UniProt Q6P4F2) | 0.195 |
| FBXO30 (UniProt Q8TB52) | -0.316 (active) |
| GFPT1 (UniProt Q06210) | -0.409 (active) |
| FTL (UniProt P02792) | 0.018 |
| FAT2 (UniProt Q9NYQ8) | 0.001 |
| ENSA isoform 3 (UniProt O43768) | 0.144 |
| FKBP8 isoform 2 (UniProt Q14318) | -0.219 (active) |
| ENO1, A0A2R8YEM5 | 0.119 |
| FIGNL1 (UniProt Q6PIW4) | -0.484 (active) |
| GCLM (UniProt P48507) | -0.277 (active) |
| EXOC1 (UniProt Q9NV70) | -0.45 (active) |
| ERLIN2 (UniProt O94905) | 0.032 |
| EPRS (UniProt P07814) | -0.365 (active) |
| EIF2D (UniProt P41214) | -0.385 (active) |
| FADS1, A0A0A0MR51 | 0.093 |

| Target | log2 fold change |
| --- | --- |
| EPN2 (UniProt O95208) | 0.156 |
| EMP3 (UniProt P54852) | -0.022 |
| DTWD1 (UniProt Q8N5C7) | -0.27 (active) |
| FIG4 (UniProt Q92562) | -0.517 (active) |
| FAM98A (UniProt Q8NCA5) | -0.558 (active) |
| FIBP (UniProt O43427) | -0.006 |
| G6PD isoform 2 (UniProt P11413) | -0.46 (active) |
| GALNT2 (UniProt Q10471) | 0.069 |
| ETFRF1 (UniProt Q6IPR1) | 0.24 (active) |
| ERBIN isoform 8 (UniProt Q96RT1) | -0.008 |
| FAM204A (UniProt Q9H8W3) | -0.211 |
| EIF3I (UniProt Q13347) | -0.316 (active) |
| DUSP22 isoform 2 (UniProt Q9NRW4) | -0.102 |
| DTL (UniProt Q9NZJ0) | -0.165 |
| FXR1 (UniProt P51114) | -0.257 (active) |
| FANCI (UniProt Q9NVI1) | -0.389 (active) |
| EIF2B5 (UniProt Q13144) | -0.227 (active) |
